Measurements as given in PubChem BioAssay (EPA / NIEHS).
Some compounds were tested as several samples or in several runs, with calls that do not always agree. Active and inactive are the calls of the source. The calls were made as follows: active = hit-call score of the fitted dose curve at least 0.9, where 1 is the maximum; inactive = score below 0.9.

Assays:
[1] = ATG_CRE_CIS: Attagene CIS-FACTORIAL HepG2 Assay for human cAMP Responsive Element (CRE) binding protein 3 (AID 2282926); conditions: HepG2 CRE cis-reporter, Attagene multiplexed mRNA; actives raise or lower the signal
Method in brief: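 Transfected HepG2 were treated for 24 hours, then RNA was extracted and reporter cDNA amplified with sequence-specific primers. Labelled fragments were separated by capillary electrophoresis, and the CRE signal was fitted bidirectionally with DMSO as baseline.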

[2] = molecular target: CCAAT/enhancer-binding protein beta (Homo sapiens) (UniProt P17676); assay: ATG_C_EBP_CIS: Attagene CIS-FACTORIAL HepG2 Assay for human CCAAT/Enhancer Binding Protein (C/EBP) beta (AID 2282927); conditions: HepG2 Attagene cis-factorial transcription factor reporter; actives raise or lower the signal
Method in brief: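 HepG2 transiently transfected with multiplexed reporter units under cis-regulatory promoters reporting endogenous C/EBPb activity. After 24 h exposure, reporter mRNA assayed by RT-PCR, fluorescent labelling, HpaI digestion and capillary electrophoresis; bidirectional fitting versus DMSO.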

[3] = ATG_CMV_CIS: Attagene CIS-FACTORIAL HepG2 Assay for human CMV (Internal Marker) (AID 2282928); conditions: HepG2 CMV promoter reporter, transcription factor profiling; actives raise or lower the signal;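 also: endpoint acts as a background internal control marker rather than a target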
Method in brief: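 After transient transfection of HepG2 with reporter transcription units driven by cis-regulatory promoters, cells receive test chemical for 24 h. Labeled reporter amplicons, digested with HpaI, are sized and quantified by capillary electrophoresis against DMSO.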

[4] = ATG_DR4_LXR_CIS: Attagene CIS-FACTORIAL HepG2 Assay for human Liver X Receptor (LXR), DR4 submotif (AID 2282929); conditions: HepG2 Attagene DR4 cis-reporter, mRNA transcription; actives raise or lower the signal
Method in brief: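 Transiently transfected HepG2 liver cells; cis-regulated reporters; 24 h dosing. RT-PCR plus CE read-out of reporter mRNA. DMSO baseline, bidirectional curve fitting.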

[5] = molecular target: Aryl hydrocarbon receptor (Homo sapiens) (UniProt P35869); assay: ATG_Ahr_CIS: Attagene CIS-FACTORIAL HepG2 Assay for human Aryl Hydrocarbon Receptor (Ahr) (AID 2282930); conditions: HepG2 AhR cis-factorial reporter transcription; actives raise or lower the signal
Method in brief: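 HepG2 cells transiently transfected with cis-element-driven multiplexed reporter units; endogenous AhR activity read as reporter mRNA 24 h after dosing, via RT-PCR, 6-FAM labelling, HpaI digestion and capillary electrophoresis. Bidirectional fit relative to DMSO.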

[6] = ATG_AP_1_CIS: Attagene CIS-FACTORIAL HepG2 Assay for human Activator Protein 1 (AP-1) (AID 2282931); conditions: HepG2 Attagene cis-factorial AP-1 reporter mRNA; actives raise or lower the signal
Method in brief: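 We transfected HepG2 cells transiently with a set of cis-regulated reporter transcription units, dosed them for 24 h, and quantified reporter mRNA via RT-PCR and capillary electrophoresis, scoring gain or loss of signal relative to DMSO.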

[7] = ATG_AP_2_CIS: Attagene CIS-FACTORIAL HepG2 Assay for human Activator Protein 2 (AP-2) (AID 2282932); conditions: HepG2 AP-2 cis-reporter, Attagene transcription factor profiling; actives raise or lower the signal
Method in brief: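 Multiplexed mRNA reporter assay in HepG2: cis-regulated units report endogenous factor activity after 24 h treatment. Fluorescence from capillary electrophoresis of RT-PCR products gives the signal, with DMSO as baseline.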

[8] = ATG_BRE_CIS: Attagene CIS-FACTORIAL HepG2 Assay for human Bone Morphogenetic Protein (BMP) Response Element (BRE) (AID 2282933); conditions: HepG2 BMP response element reporter, Attagene transcription factor profiling; actives raise or lower the signal
Method in brief: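 Read-out: reporter mRNA induction quantified by RT-PCR and capillary electrophoresis after 24 h chemical exposure of transfected HepG2 cells. Endogenous factor activity on the BMP response element; gain or loss fitted against DMSO baseline.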

[9] = molecular target: Retinoic acid receptor alpha (Homo sapiens) (UniProt P10276); assay: ATG_DR5_RAR_CIS: Attagene CIS-FACTORIAL HepG2 Assay for human Retinoic Acid Receptor Alpha (RARE), DR5 submotif (AID 2282934); conditions: HepG2 Attagene cis-factorial RARE DR5 reporter, mRNA; actives raise or lower the signal
Method in brief: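 HepG2 cells transiently transfected with multiplexed reporter units; DR5 cis-element drives reporter through endogenous transcription factors. After 24 h dosing, reporter mRNA quantified by RT-PCR, fluorescent labeling, HpaI digestion and capillary electrophoresis; bidirectional fitting versus DMSO.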

[10] = molecular target: Transcription factor E2F1 (Homo sapiens) (UniProt Q01094); assay: ATG_E2F_CIS: Attagene CIS-FACTORIAL HepG2 Assay for human E2F Transcription Factor 1 (AID 2282935); conditions: HepG2 Attagene cis-reporter, E2F reporter RNA transcripts; actives raise or lower the signal
Method in brief: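 Measures reporter transcript levels via RT-PCR with capillary electrophoresis detection in HepG2 cells harboring cis-regulated reporter units; 24 h post-dose; bidirectional curve fitting with DMSO as baseline.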

[11] = ATG_E_Box_CIS: Attagene CIS-FACTORIAL HepG2 Assay for human Enhancer Box (E-box) (AID 2282936); conditions: HepG2 E-box cis-reporter transcription, actives raise or lower the signal
Method in brief: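 First, HepG2 cells receive multiple cis-regulated reporter constructs by transient transfection. Next, chemicals are applied for 24 h. Finally, reporter mRNA is quantified via RT-PCR and capillary electrophoresis, with DMSO as baseline.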

[12] = ATG_M_61_CIS: Attagene CIS-FACTORIAL HepG2 Assay for M61 Transcription Factor (Internal Marker) (AID 2282937); conditions: HepG2 Attagene CIS-FACTORIAL M61 internal marker reporter; actives raise or lower the signal
Method in brief: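 Multiplexed reporter mRNA assay, HepG2 human hepatoma cells, 24 h treatment. Signal: FAM-labelled, HpaI-digested RT-PCR fragments by CE. Fit: bidirectional, baseline DMSO.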

[13] = ATG_EGR_CIS: Attagene CIS-FACTORIAL HepG2 Assay for human Early Growth Response 1 (EGR1) (AID 2282938); conditions: HepG2 Attagene CIS-FACTORIAL EGR reporter mRNA; actives raise or lower the signal
Method in brief: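 Multiplexed cis-reporter system in human hepatoma HepG2 cells, transiently transfected. Cells are dosed for 24 h; reporter transcripts are amplified, fluorescently tagged and sized by capillary electrophoresis, with DMSO as negative control.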

[14] = ATG_M_19_CIS: Attagene CIS-FACTORIAL HepG2 Assay for M19 Transcription Factor (Internal Marker) (AID 2282939); conditions: HepG2 Attagene CIS-FACTORIAL M19 internal marker reporter; actives raise or lower the signal
Method in brief: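 Readout: fluorescent reporter-transcript fragments by capillary electrophoresis after RT-PCR. Human HepG2 liver cells carried transfected MRTU constructs reporting endogenous transcription-factor activity; exposure 24 h. Gain or loss of signal fitted relative to DMSO.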

[15] = ATG_ERE_CIS: Attagene CIS-FACTORIAL HepG2 Assay for Estrogen Response Element (ERE) (AID 2282940); conditions: HepG2 ERE cis-reporter, Attagene RNA transcript; actives raise or lower the signal
Method in brief: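 Readout: reporter mRNA induction by RT-PCR, FAM-labelled primer extension, HpaI digestion and capillary electrophoresis, 24 h after dosing transfected HepG2 cells. Endogenous transcription factors act on cis-element-regulated reporters. Gain or loss fitted against DMSO.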

[16] = ATG_Ets_CIS: Attagene CIS-FACTORIAL HepG2 Assay for human Erythroblast Transformation Specific (ETS) (AID 2282941); conditions: HepG2 ETS cis-reporter transcription, actives raise or lower the signal
Method in brief: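 Human HepG2 hepatoma cells were transiently transfected with promoter-driven reporter constructs and treated for 24 hours. Reporter transcripts were quantified by RT-PCR with fluorescent primer extension; bidirectional curve fitting used DMSO as reference.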

[17] = molecular target: Hepatocyte nuclear factor 3-beta (Homo sapiens) (UniProt Q9Y261); assay: ATG_FoxA2_CIS: Attagene CIS-FACTORIAL HepG2 Assay for human Forkhead box A2 (FOXA2) (AID 2282942); conditions: HepG2 cis-reporter transcription factor activity, 24 h; actives raise or lower the signal
Method in brief: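 Multiplexed cis-element reporter assay in transiently transfected HepG2. Twenty-four hours post-dosing, RNA was reverse-transcribed, amplified, FAM-labelled, HpaI-digested and separated by CE. Activity gain or loss relative to DMSO.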

[18] = ATG_FoxO_CIS: Attagene CIS-FACTORIAL HepG2 Assay for human Forkhead box O (FoxO) (AID 2282943); conditions: HepG2 Attagene cis-reporter, FoxO element, mRNA; actives raise or lower the signal
Method in brief: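 HepG2 cells transiently transfected with cis-element-driven reporter units report endogenous FoxO activity. After 24 h chemical exposure, reporter mRNA quantified by RT-PCR, fluorescent labeling, HpaI digestion and capillary electrophoresis; bidirectional fit versus DMSO.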

[19] = ATG_GATA_CIS: Attagene CIS-FACTORIAL HepG2 Assay for human GATA Binding Protein (AID 2282944); conditions: HepG2 GATA cis-element reporter, Attagene multiplex mRNA; actives raise or lower the signal
Method in brief: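 Read-out: fluorescent reporter mRNA fragments resolved by capillary electrophoresis after RT-PCR. Human liver HepG2 cells carried transiently transfected cis-regulated reporter constructs; chemicals incubated 24 h; gain or loss of signal fitted relative to DMSO.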

[20] = ATG_GLI_CIS: Attagene CIS-FACTORIAL HepG2 Assay for human Zinc Finger Protein GLI1 (AID 2282945); conditions: HepG2, Attagene cis-factorial reporter mRNA, GLI element; actives raise or lower the signal
Method in brief: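 Transiently transfected HepG2 cells report endogenous transcription factor activity via cis-element-driven reporter units. After 24 h compound exposure, reporter mRNA was measured by RT-PCR with capillary electrophoresis; bidirectional fitting against DMSO baseline.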

Measured: AC50

Chain of CCAAT/enhancer-binding protein beta (Homo sapiens) (P17676 whole entry, looked up): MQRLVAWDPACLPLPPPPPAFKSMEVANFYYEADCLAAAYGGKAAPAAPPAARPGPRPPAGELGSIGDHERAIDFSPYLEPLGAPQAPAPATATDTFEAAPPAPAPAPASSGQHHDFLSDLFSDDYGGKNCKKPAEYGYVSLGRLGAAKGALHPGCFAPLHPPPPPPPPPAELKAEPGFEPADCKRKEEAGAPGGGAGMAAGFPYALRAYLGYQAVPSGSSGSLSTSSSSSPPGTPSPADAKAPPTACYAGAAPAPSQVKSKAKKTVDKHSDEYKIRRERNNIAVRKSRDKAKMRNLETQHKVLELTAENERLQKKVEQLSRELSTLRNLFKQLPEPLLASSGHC
Chain of Retinoic acid receptor alpha (Homo sapiens) (P10276 whole entry, looked up): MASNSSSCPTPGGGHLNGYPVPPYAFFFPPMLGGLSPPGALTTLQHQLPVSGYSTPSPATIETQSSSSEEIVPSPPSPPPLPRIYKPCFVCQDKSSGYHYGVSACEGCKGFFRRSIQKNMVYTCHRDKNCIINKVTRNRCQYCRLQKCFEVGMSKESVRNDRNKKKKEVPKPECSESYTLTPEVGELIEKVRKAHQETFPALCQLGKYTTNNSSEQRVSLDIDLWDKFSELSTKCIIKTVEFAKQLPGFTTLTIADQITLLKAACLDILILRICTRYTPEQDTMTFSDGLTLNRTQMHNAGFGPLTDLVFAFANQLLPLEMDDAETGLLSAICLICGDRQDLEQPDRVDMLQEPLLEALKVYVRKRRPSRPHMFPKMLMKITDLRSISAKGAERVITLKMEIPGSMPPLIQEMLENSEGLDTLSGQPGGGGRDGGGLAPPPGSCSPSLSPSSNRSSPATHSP
Chain of Transcription factor E2F1 (Homo sapiens) (Q01094 whole entry, looked up): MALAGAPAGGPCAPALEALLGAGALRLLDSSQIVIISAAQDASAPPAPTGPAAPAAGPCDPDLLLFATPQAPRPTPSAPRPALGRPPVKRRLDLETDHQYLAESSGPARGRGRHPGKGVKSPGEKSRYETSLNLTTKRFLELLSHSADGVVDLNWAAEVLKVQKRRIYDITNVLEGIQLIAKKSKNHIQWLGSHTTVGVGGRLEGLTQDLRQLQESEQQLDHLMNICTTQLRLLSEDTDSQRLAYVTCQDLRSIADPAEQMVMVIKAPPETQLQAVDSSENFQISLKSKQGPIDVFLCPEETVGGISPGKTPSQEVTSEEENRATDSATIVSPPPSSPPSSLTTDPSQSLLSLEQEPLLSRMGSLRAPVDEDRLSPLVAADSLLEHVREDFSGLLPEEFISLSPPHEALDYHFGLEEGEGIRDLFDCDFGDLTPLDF
Chain of Aryl hydrocarbon receptor (Homo sapiens) (P35869 whole entry, looked up): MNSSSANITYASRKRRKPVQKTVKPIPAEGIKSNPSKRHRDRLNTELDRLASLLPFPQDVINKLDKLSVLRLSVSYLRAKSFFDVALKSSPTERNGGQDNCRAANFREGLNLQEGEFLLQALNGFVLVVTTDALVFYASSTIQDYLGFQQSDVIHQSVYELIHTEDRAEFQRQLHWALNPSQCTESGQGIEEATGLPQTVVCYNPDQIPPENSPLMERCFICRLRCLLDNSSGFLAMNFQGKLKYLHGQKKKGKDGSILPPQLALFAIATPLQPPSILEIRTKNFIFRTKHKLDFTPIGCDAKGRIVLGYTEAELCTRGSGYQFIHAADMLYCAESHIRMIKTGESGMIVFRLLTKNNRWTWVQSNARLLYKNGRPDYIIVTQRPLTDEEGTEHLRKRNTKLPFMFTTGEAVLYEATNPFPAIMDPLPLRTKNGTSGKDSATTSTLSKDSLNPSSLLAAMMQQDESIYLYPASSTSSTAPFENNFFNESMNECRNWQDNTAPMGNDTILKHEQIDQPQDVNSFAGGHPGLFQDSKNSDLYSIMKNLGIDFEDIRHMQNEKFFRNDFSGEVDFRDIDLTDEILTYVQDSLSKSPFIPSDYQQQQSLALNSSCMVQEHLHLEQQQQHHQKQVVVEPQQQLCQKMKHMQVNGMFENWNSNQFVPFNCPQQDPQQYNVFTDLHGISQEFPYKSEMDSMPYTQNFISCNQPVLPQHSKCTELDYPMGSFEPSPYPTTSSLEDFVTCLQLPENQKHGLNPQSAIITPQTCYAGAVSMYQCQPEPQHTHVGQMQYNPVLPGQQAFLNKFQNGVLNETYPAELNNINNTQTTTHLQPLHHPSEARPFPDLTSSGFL
Chain of Hepatocyte nuclear factor 3-beta (Homo sapiens) (Q9Y261 whole entry, looked up): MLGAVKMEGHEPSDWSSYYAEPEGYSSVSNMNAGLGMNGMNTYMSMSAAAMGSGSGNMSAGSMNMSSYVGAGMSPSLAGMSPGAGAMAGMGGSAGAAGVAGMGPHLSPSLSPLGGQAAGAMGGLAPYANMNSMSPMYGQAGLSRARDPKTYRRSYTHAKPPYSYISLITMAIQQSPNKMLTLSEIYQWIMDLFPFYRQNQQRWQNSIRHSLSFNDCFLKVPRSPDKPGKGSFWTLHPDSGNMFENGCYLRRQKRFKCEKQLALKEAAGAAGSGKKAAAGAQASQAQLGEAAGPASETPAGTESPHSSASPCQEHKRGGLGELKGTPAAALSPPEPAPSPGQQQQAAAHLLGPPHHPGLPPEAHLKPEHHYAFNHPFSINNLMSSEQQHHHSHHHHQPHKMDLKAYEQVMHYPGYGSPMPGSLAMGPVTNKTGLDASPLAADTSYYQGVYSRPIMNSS

CCC(C)c1cccc(C(C)CC)c1O (configuration not stated)
inactive: all assays above

CN(C)N=O
not listed: [15]
inactive: all other assays above

CC(C)c1cccc(C(C)C)c1O
not listed: [14] | [20]
inactive: all other assays above

CCOP(=S)(OCC)SCCS(=O)(=O)CC
not listed: [14] | [20]
inactive: all other assays above

Oc1cccc2cccnc12
active: [3] 139 µM | [5] 165 µM | [6] 24.8 µM | [11] 69.2 µM | [13] 70.1 µM
inactive: [1] | [2] | [3] | [4] | [5] | [6] | [7] | [8] | [10] | [11] | [12] | [13] | [16] | [17] | [18] | [19] | [20]

CC(C)(C)c1cc(O)ccc1O
active: [1] 151 µM | [2] 79.7 µM | [3] 64.7 µM | [4] 24.9 µM | [5] 1.85 µM | [6] 66.7 µM | [8] 19.8 µM | [10] 66.5 µM | [13] 120 µM
inactive: all other assays above
